Source: PubChem BioAssay (Broad Institute)
The sample as a whole holds a higher share of hits than the screen did.
IDE exosite FP = exo-site inhibitors of human insulin-degrading enzyme | P14735 | purified IDE, FL-6b probe fluorescence polarization; hits give low values | z-score at 20 µM | 17,000 tested, 6.3% active | AID 1259349;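 active means z-score of -3 or lower, meaning strong loss of probe binding signal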;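 further: His-tagged human IDE residues 42-1019 made in E. coli with 30 nM FL-6b probe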
Target sequence (P14735 42-1019 limits assumed): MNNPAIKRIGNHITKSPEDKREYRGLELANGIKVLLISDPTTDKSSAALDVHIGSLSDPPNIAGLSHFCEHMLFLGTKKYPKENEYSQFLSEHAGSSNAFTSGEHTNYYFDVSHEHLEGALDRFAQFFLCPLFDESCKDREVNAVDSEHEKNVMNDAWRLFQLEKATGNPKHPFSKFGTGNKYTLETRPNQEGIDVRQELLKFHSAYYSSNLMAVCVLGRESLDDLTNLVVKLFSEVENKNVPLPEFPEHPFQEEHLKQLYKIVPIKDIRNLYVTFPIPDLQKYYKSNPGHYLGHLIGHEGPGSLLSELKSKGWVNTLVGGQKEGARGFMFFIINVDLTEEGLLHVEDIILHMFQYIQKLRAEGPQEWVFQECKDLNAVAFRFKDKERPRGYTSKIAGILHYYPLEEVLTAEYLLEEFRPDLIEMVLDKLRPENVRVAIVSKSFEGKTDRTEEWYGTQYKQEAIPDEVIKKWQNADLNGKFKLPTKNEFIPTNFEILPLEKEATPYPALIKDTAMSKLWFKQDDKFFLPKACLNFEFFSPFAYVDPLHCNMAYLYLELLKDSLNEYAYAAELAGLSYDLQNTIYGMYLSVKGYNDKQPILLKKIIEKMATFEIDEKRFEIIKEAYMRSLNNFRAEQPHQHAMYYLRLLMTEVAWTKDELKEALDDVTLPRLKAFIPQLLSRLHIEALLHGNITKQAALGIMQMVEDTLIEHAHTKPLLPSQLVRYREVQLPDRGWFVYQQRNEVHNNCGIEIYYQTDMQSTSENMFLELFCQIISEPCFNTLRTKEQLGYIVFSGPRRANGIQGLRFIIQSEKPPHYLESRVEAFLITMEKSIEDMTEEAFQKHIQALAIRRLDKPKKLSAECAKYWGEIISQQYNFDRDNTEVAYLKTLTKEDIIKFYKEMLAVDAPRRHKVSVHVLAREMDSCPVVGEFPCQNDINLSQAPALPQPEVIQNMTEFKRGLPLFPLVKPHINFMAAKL
* hit, by the source's call; ! = not active in a repeat.

SMILES	IDE exosite FP
Cc1ccc(-c2ccc([C@H]3[C@@H](CO)N4C(=O)CN(C(=O)c5ccc(F)cc5)C[C@@H]34)cc2)cc1	2.8
N#C[C@@H]1[C@H](c2ccc(-c3cccc(F)c3)cc2)[C@@H](CO)N1S(=O)(=O)c1cccc(F)c1	5.2
Cc1cccc(-c2ccc([C@H]3[C@@H](CO)N4C(=O)CN(C(=O)c5cccnc5)C[C@H]34)cc2)c1	-15*
Cc1ccc(-c2ccc([C@H]3[C@@H](CO)N4C(=O)CN(C(=O)Cc5ccccn5)C[C@@H]34)cc2)cc1	-1.3
N#C[C@@H]1N[C@H](CO)[C@@H]1c1ccc(-c2ccccc2F)cc1	4.7
Cc1ccccc1-c1ccc([C@H]2[C@H]3CN(C(=O)c4cccnc4)CCCCN3[C@H]2CO)cc1	0.9
COc1cccc(C#Cc2ccc([C@H]3[C@H]4CN(C(=O)Cc5ccccc5)CC(=O)N4[C@H]3CO)cc2)c1	-1.8
O=C(NCc1ccc2c(c1)OCO2)[C@@H]1[C@@H](CO)[C@@H]2Cn3c(cccc3=O)[C@H]1N2Cc1cncnc1	-0.42
COc1ccc(C[C@@H]2CCn3nncc3COC[C@H](c3ccccc3)NC2=O)cc1	-0.98
O=C(NC1CCCC1)N1[C@@H]2CNC[C@H]1C2c1ccc(-c2cccnc2)cc1 (stereo partly drawn)	-0.49
OC[C@H]1[C@H](c2ccc(-c3ccccc3F)cc2)[C@@H]2CN(Cc3cccnc3)CCCCN12	2.6
C[C@@H](O)C#Cc1ccc([C@@H]2[C@@H](CO)N3CCCCN(S(=O)(=O)c4ccccc4)C[C@@H]23)cc1	0.48
COc1cccc(C#Cc2ccc([C@H]3[C@@H](CO)N(C(=O)C4CCCCC4)[C@H]3C#N)cc2)c1	6.2
CN(C)C(=O)c1ccc(-c2ccc([C@@H]3[C@H](CO)N4CCCCN(CC5CC5)C[C@@H]34)cc2)cc1	0.13
COCC(=O)N1CCCCN2[C@@H](CO)[C@@H](c3ccc(C#Cc4ccccc4)cc3)[C@@H]2C1	-8.5*
COc1cccc(-c2ccc3c(c2)[C@H]2[C@H](CCN2C(=O)Cc2ccncc2)[C@H](CO)N3C)c1	-0.47
COc1cccc(S(=O)(=O)N2CCCCN3[C@H](CO)[C@@H](c4ccc(-c5cncnc5)cc4)[C@@H]3C2)c1	-0.62
COc1cccc(-c2ccc([C@H]3[C@@H](CO)N4C(=O)CN(C(=O)C5CCOCC5)C[C@H]34)cc2)c1	-8.7*
COc1ccc(C#Cc2ccc([C@@H]3[C@H]4CN(C(=O)NC(C)C)CC(=O)N4[C@H]3CO)cc2)cc1	1
O=C(c1ccc(F)cc1)N1CC(=O)N2[C@H](CO)[C@@H](c3ccc(/C=C/c4ccccc4)cc3)[C@H]2C1	2
COCC(=O)N1C[C@H](C)[C@H](OC)CN(C)C(=O)c2ccc(NC(=O)Nc3cccc(F)c3)cc2OC[C@@H]1C	0.21
CCN(C[C@@H]1N[C@H](CO)[C@H]1c1ccc(-c2ccccc2)cc1)C(=O)COC	-2.5
Cc1cccc(-c2ccc(C3[C@@H]4CN(C(=O)Cc5ccncc5)C[C@H]3N4)cc2)c1 (stereo partly drawn)	0.11
COc1ccc(C#Cc2ccc([C@H]3[C@H]4CN(C(=O)C5CCOCC5)CC(=O)N4[C@H]3CO)cc2)cc1	-0.065
COc1ccc(-c2ccc([C@H]3[C@H](CO)N4C(=O)CN(C(=O)C5CCC5)C[C@@H]34)cc2)cc1	1.7
SMILES	IDE exosite FP
CC(=O)N1[C@H](CO)[C@@H](c2ccccc2)[C@H]1CN(C(=O)c1ccccc1)C(C)C	1.1
O=C(NC[C@H]1N[C@@H](CO)[C@H]1c1ccc(-c2ccc(F)cc2)cc1)c1ccccn1	5.7
COc1cccc(C#Cc2ccc([C@H]3[C@H](CO)N4C(=O)CN(C(=O)c5ccccc5)C[C@@H]34)cc2)c1	-2.2
COC(=O)c1ccc(CN2CC(=O)N3[C@H](CO)[C@H](c4ccc(Br)cc4)[C@@H]3C2)cc1	-0.79
COc1ccc(-c2ccc([C@@H]3[C@@H](CO)N4C(=O)CN(C(=O)C5CCCC5)C[C@@H]34)cc2)cc1	-0.91
CN1C(=O)c2cc(NC(=O)Nc3ccccc3Cl)ccc2OC[C@@H]2O[C@H](CC(=O)O)CC[C@@H]21	-0.56
O=C(CC1CC1)N1CC(=O)N2[C@H](CO)[C@H](c3ccc(/C=C/c4ccccc4)cc3)[C@@H]2C1	-1.5
O=C(c1cccnc1)N1C[C@@H]2N[C@H](C1)C2c1ccc(-c2ccccc2)cc1 (stereo partly drawn)	-2.8
Cc1ccccc1-c1ccc(C2[C@@H]3CN(C(=O)c4cnccn4)C[C@H]2N3)cc1 (stereo partly drawn)	-20*!
COc1ccccc1-c1ccc([C@H]2[C@H]3CN(C(=O)CN4CCOCC4)CCCCN3[C@H]2CO)cc1	-2.6
CC(C)[C@H]1COCc2cnnn2CCC[C@@H](C)C(=O)N1	1.2
CS(=O)(=O)N1CC(=O)N2[C@H](CO)[C@@H](c3ccc(C#CCC4CCCC4)cc3)[C@@H]2C1	-0.65
CC(C)[C@@H]1C(=O)NCCC=CC[C@@H](C)Oc2ccccc2C(=O)N1C (mixture of isomers)	-0.46
CN(C)CC(=O)N1CC(=O)N2[C@H](CO)[C@@H](c3ccc(-c4ccc(C(=O)N(C)C)cc4)cc3)[C@H]2C1	0.045
COc1ccccc1C#Cc1ccc([C@H]2[C@@H](CO)N3CCCCN(CCC(F)(F)F)C[C@@H]23)cc1	-6.9*
COCC(=O)NC[C@@H]1[C@@H](c2ccc(C3=CCCC3)cc2)[C@H](CO)N1C(C)=O	1.7
CCCNC(=O)N1CC2(C1)[C@H](c1ccccc1)[C@H](CO)N2C(=O)c1cccnc1	0.64
OC[C@@H]1[C@@H](c2ccc(-c3ccccc3F)cc2)[C@H]2CN(Cc3cncnc3)CCCCN12	0.86
COc1ccc(CN2CC3(CCN(C(=O)Cc4ccncc4)CC3)c3c([nH]c4cc(OC)ccc34)[C@@H]2CO)cc1	-3.1*
CCS(=O)(=O)N1CC(=O)N2[C@H](CO)[C@@H](c3ccc(-c4ccc(F)cc4)cc3)[C@H]2C1	3.8
O=C(CC(F)(F)F)N1C[C@H]2[C@@H](c3ccccc31)[C@H](CO)N2C(=O)C1CCCCC1	0.018
O=C(c1ccccc1)N1CC(=O)N2[C@H](C1)[C@H](c1ccc(C#Cc3ccccc3)cc1)[C@@H]2CO	-4.3*
CCC(=O)N1CC(=O)N2[C@H](CO)[C@H](c3ccc(-c4ccccc4C)cc3)[C@@H]2C1	-8*
N#C[C@H]1[C@@H](c2ccccc2-c2ccccc2)[C@H](CO)N1C(=O)Cc1cccnc1	2.8
COC(=O)c1ccc(CN2CC(=O)N3[C@H](CO)[C@@H](c4ccc(-c5ccccc5)cc4)[C@H]3C2)cc1	2.2
O=C(Nc1ccccc1F)N1CCCCN2[C@H](C1)[C@@H](c1ccc(/C=C/c3ccccc3)cc1)[C@@H]2CO	-2.7
Cc1ccccc1-c1ccc(C2[C@H]3CNC[C@@H]2N3C(=O)Nc2ccc(Cl)cc2)cc1 (stereo partly drawn)	-3.6*!
C[C@H]1CN([C@@H](C)CO)C(=O)c2cc(Br)cnc2O[C@H]1CN(C)Cc1ccc(Oc2ccccc2)cc1	-3.5*
COCC(=O)N1CCCCN2[C@H](CO)[C@@H](c3ccc(-c4ccccc4)cc3)[C@@H]2C1	-0.53
